Rows were chosen to be rich in hits. Some 18% of all compounds tested hit in one or more screens of this group.
LDHA inh: inhibitors of human lactate dehydrogenase A | actives 0.15% (n = 480,000) | activity change, % (values are at about 110 or 230 µM) | purified LDHA, NADH/diaphorase-resazurin fluorescence; active compounds read low | AID 1347041; in the data active = activity change below about -30%; inconclusive = mostly about -25% to -30%;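 also: plate controls were DMSO wells for no effect and wells without enzyme for full effect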
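LDH5 2 nM; NADH 0.06 mM, pyruvate 0.2 mM; 200 mM Tris pH 7.4, EDTA, Tween-20; 5 min RT. Detection: diaphorase 0.133 mg/mL + resazurin 37 µM, fluorescence ex540/em590 at 0 and 20 min; normalized to enzyme-free and DMSO wells.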
Gal4-VP16 FLuc: inhibits Gal4-VP16 luciferase reporter, ROR gamma counter-screen | Drosophila S2 Gal4-VP16 UAS-luciferase, luminescence, 20 h | Potency, µM (top dose mostly 53.6 µM), for inactives: at the highest dose activity, negative = inhibition, hits mostly inhibitors | actives 3.5% (n = 310,000) | AID 2546;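 also: Gal4-VP16 expression switched on by copper sulfate through the metallothionein promoter; potency is read from the fitted curve at half-maximal effect; nearly all actives have a fitted effect of over 50% in size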
RORg inh: blocks mouse ROR gamma transcriptional activity. P51450. Drosophila S2 Gal4-RORgamma UAS-luciferase reporter, 20 h. Potency, µM (highest dose often 53.6 µM), without a hit: at the top dose activity change, negative = inhibition, hits mostly inhibitors. actives 5.4% (n = 310,000). AID 2551; also: potency is read from the fitted curve at half-maximal effect; nearly all actives have a fitted effect of over 60% in size
Target sequence (P51450 whole entry, looked up, the tested form may be a part): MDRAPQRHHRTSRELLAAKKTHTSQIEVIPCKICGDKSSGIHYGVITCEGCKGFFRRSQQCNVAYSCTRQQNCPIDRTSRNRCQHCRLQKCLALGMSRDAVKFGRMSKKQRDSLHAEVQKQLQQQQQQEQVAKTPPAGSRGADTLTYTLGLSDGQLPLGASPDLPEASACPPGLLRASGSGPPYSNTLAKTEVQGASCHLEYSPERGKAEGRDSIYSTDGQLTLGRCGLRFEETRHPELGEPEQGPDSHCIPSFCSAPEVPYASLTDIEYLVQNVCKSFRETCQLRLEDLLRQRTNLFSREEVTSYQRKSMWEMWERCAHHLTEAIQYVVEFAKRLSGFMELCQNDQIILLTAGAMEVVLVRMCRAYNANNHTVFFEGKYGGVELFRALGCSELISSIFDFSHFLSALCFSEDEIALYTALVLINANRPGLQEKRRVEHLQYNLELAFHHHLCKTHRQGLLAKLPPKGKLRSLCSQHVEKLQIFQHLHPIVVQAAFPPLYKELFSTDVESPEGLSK
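A Gal4/UAS one-hybrid system in insect cells: metallothionein-promoter Gal4–ROR gamma fusion plus Photinus luciferase reporter. Copper sulfate 700 uM final, 20 hr ambient incubation, luminescent detection after 10 min with reagent.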
TDP1 cell CPT: DT40-hTDP1 cell growth loss with CPT | AID 686979 | actives 12% (n = 420,000) | Potency, µM (highest dose often 46.2 µM), inactives show top-dose activity change, negative = growth inhibition, most hits filed as inhibitors | chicken DT40 Tdp1-/-;hTDP1 cells + 20 nM CPT, ATP luminescence, 48 h; also: potency is read from the fitted curve at half-maximal effect; nearly all actives have a fitted effect of over 55% in size
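Chicken DT40 Tdp1-/- cells complemented with human TDP1, 400 cells/well, exposed to compounds plus 20 nM camptothecin for at least 48 h at 37 C; viability read as ATP content by CellTiter-Glo luminescence.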
DT40 TDP1 no CPT: qHTS for Inhibitors of human tyrosyl-DNA phosphodiesterase 1 (TDP1): qHTS in cells in absence of CPT | DT40 Tdp1-/- hTDP1 cells, no CPT, ATP luminescence, 48 h | Potency, µM (series often up to 46.2 µM), for inactives: top-dose activity change, negative = growth inhibition, hits mostly inhibitors | actives 15% (n = 420,000); also: potency is read from the fitted curve at half-maximal effect; nearly all actives have a fitted effect of over 55% in size
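A cellular qHTS used chicken DT40 cells lacking endogenous Tdp1 but carrying stably transfected human TDP1. Compounds were applied without camptothecin, and cell growth kinetics were judged by ATP-dependent luminescence after ≥48 hr.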
IL1B secr inh: inhibitors of inflammasome signaling (IL-1 beta secretion). actives 4.7% (n = 360,000). THP-1 LPS/ATP IL-1B secretion, AlphaLISA, 16 h; active compounds read low. activity change, % at 57.5 µM. AID 743279; in the data active = activity change below about -50%; inconclusive = mostly about -30% to -49%
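Secreted IL-1B measured by AlphaLISA bead assay after 16 h compound exposure of THP-1 cells; compounds (final up to 57.5 uM) added 1 h before LPS (250 ng/mL) and ATP (1.25 mM) stimulation; lower signal means less secretion.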
Starred values were filed as active, the others as inactive; ? = inconclusive; / = no result shown; ! = not active in a repeat; [ ] = remark or other dose. Unless noted, calls follow the shape of the dose curve; as a rule, active = well fitted curve in the direction sought with a large enough effect; inconclusive = small, poorly fitted or top-dose-only effect, or another doubt; inactive = no such curve, though single readings can be large; an effect the other way counts as inactive or inconclusive. Unless noted, % is scaled to controls: 0 for no effect and ±100 for the full control effect.

SMILES	LDHA inh	Gal4-VP16 FLuc	RORg inh	TDP1 cell CPT	DT40 TDP1 no CPT	IL1B secr inh
CN1CCC(O)(c2ccccc2)C(C(=O)c2ccccc2)C1 (stereo unspecified)	-3.4	?	?	9.2µM*	18.4µM*	-20.9
COC(=O)C1=C(c2ccc(C(C)=O)cc2)C[C@@H]2CC[C@H]1N2C(=O)N1CCC(O)(c2ccc(Cl)cc2)CC1	-1.1	/	/	16.4µM*	9.2µM*	-15.9
Cc1ccc2c(c1)C1CN(C)CCC1N2C(=O)c1ccccc1NS(=O)(=O)c1cccc(C(F)(F)F)c1 (stereo unspecified)	1.9	-7.2%	-9.2%	?	13µM*	-4.9
COC(=O)[C@]1(C)CC[C@@]2(C)CC[C@@]3(C)C4=CCc5c(cc(O)c(O)c5C)[C@]4(C)CC[C@@]3(C)C2C1 (stereo partly specified)	/	15.8µM*	?	4.61µM*	1.84µM*	/
Cc1cccc(N2CCN(C(=O)CCCCn3c(=O)[nH]c4ccsc4c3=O)CC2)c1C	-5.6	/	/	?	18.4µM*	/
Cc1noc(C)c1C1SCC(=O)Nc2c1c(C)nn2-c1ccccc1 (stereo unspecified)	-21.0	/	/	/	/	/
CN1Cc2c(ccc3c2OCO3)C2C(O)Cc3cc4c(cc3C21)OCO4 (stereo unspecified)	/	-14.2%	5.1%	2.66µM*	1.88µM*	/
Cc1ccc(N2C(=O)NC(=O)C3(Cc4cc(C)ccc4N(C)C3)C2=O)c(C)c1 (stereo unspecified)	25.4	/	/	/	/	/
O=C(CSc1ncnc2c1nnn2-c1ccc(F)cc1)NCC1CCCO1 (stereo unspecified)	-4.7	?	?	14.6µM*	20.6µM*	?
CCCOC(=O)c1c(N)n(Cc2cccs2)c2nc3ccccc3nc12	3.2	8.7%	?	18.4µM*	?	-3.3
O=[N+]([O-])c1ccc2nc(N3CCNCC3)ccc2c1	5.3	/	/	?	20.6µM*	-52.9*
CCC[CH2][Sn]([Cl])([Cl])[Cl]	/	-8.8%	-6.3%	/	/	/
CCC1(OC(=O)CN)C(=O)OCc2c1cc1n(c2=O)Cc2cc3ccccc3nc2-1 (stereo unspecified)	-4.8	?	?	0.164µM*	0.0651µM*	-98.4*
O=C(Nc1ncc(Cc2ccccc2)s1)C1=NCCN1	-4.2	?	2µM*	-27.9%	?	-6.0
Cc1nn(Cc2ccc(Cl)cc2Cl)c(Cl)c1C(=O)NC1CCCc2ccccc21 (stereo unspecified)	-5.7	-31.0%	0.7%	16.4µM*	11.6µM*	25.0
CCCn1c(C)c(C(=O)NC2CCCCC2)c2cc(OC)ccc21	-21.7	/	/	/	/	/
O=C(NCCc1ccccc1)c1ccc(CSc2nc3cccnc3n2Cc2ccc(F)cc2)cc1	-1.5	/	/	?	14.6µM*	/
Cn1c(=O)n(C)c2cc(CNCCc3ccccc3F)ccc21	-11.9	/	/	?	?	/
COc1ccc(CN2Cc3cnnn3-c3ccccc3C2C)cc1 (stereo unspecified)	0.4	/	/	?	16.4µM*	21.2
O=C1NC(=O)C2(Cc3c(nc4ccccn4c3=O)N3CCCCCC32)C(=O)N1Cc1ccccc1 (stereo unspecified)	-10.6	-8.8%	?	20.6µM*	23.1µM*	1.0
C[C@H]1CC[C@]2(OC1)O[C@@H]1C[C@@H]3[C@@H]4CC[C@H]5C[C@@H](O)CC[C@]5(C)[C@@H]4CC(=O)[C@@]3(C)[C@H]1[C@@H]2C	/	?	0.5%[16.9 µM]	/	/	/
COC(=O)C1=C(c2ccc(C(C)=O)cc2)C[C@@H]2CC[C@H]1N2C(=O)N1CCC(C)CC1	1.0	/	/	18.4µM*	20.6µM*	-0.6
C[C@]12CCC3C(CC[C@H]4C[C@H](O)[C@H](O)C[C@]34C)C1CC[C@@H]2O (stereo partly specified)	-3.4	/	/	20.6µM*	?	13.8
COCCCNC(=O)Cn1cc(/C=C2\C(=O)NC(=O)N(c3ccccc3F)C2=O)c2ccccc21	-0.4	?	?	?	?	-82.4*
COc1ccc(/C=C2/C(=O)NC(=O)N(c3ccccc3)C2=O)cc1CN1C(=O)c2ccccc2C1=O	-6.4	-4.3%	4.7%	?	?	23.4
SMILES	LDHA inh	Gal4-VP16 FLuc	RORg inh	TDP1 cell CPT	DT40 TDP1 no CPT	IL1B secr inh
COc1ccc(CCNCc2ccsc2)cc1OC	-0.3	0.5%	?	4.0%	8.8%	6.0
O=C(/C=C/c1ccc(Cl)cc1)N[C@@]12CCC(=O)[C@@H]3Oc4c(O)ccc5c4[C@@]31CCN(CC1CC1)C2C5	/	/	/	13µM*	10.3µM*	/
Cc1oc2cc(OC(=O)N(C)C)ccc2c(=O)c1-c1ccccc1	-2.8	/	/	/	/	/
[O]=[Cr](=[O])([OH])[O][Cr](=[O])(=[O])[OH]	/	-3.6%	2.9%[10 µM]	?	16.8µM*	/
CC(C)=O	/	-17.0%	13.6%	?	?	/
Cc1nc2ccccc2c(=O)n1-c1ccc(Cl)c(Cl)c1	-1.2	-7.6%	19.6%	?	?	7.5
CC(=O)OC(C)(C)/C=C/C(=O)C(C)(O)C1C(O)CC2(C)C3CC=C4C(CC(O)C(=O)C4(C)C)C3(C)C(=O)CC12C (stereo unspecified)	-1.0	/	/	0.0259µM*	0.0164µM*	-98.8*
Ic1c(C2=CCCCC2)[se]c2ccccc12	/	-13.2%	8.6%	/	/	/
Cc1ccc2c(c1)C1CN(C)CCC1N2C(=O)Cn1cnc2c1c(=O)n(C)c(=O)n2C (stereo unspecified)	0.9	-1.1%	14.8%	-4.6%	-35.5%	21.0
CC(C)[C@H]1C(=O)N2CCC[C@H]2[C@]2(O)O[C@](NC(=O)[C@@H]3C=C4c5cccc6[nH]cc(c56)C[C@H]4N(C)C3)(C(C)C)C(=O)N12	9.2	-14.8%	-27.9%	?	5.8µM*	-11.1
COc1ccc2c(c1OC)C(=O)O[C@H]2[C@@H]1c2cc3c(cc2CCN1C)OCO3	-11.5	/	/	-8.1%	-15.5%	5.2
CCOC(=O)c1cccc(C2=C(CNC(C)=O)[C@H]3CC[C@@H](C2)N3Cc2ccccc2)c1	-4.0	/	/	-3.0%	?	-14.6
CCOc1ccc(Cn2c(=O)oc3ccc(C)cc32)cc1OC	-10.8	-14.3%	36.3%	?	?	-11.9
CC1C(=O)OC2CCN3CC=C(COC(=O)[C@](C)(O)[C@]1(C)O)C23 (stereo partly specified)	/	-0.2%	-14.2%	?	-28.1%	/

Screening results (PubChem)
